# This excerpt belongs to a sample that is enriched for hits.
# VCAM1 pot = TNF alpha stimulated VCAM1 expression potentiation; activation, % at 2 µM; hit rate 0.19% among 93,000; HUVEC TNFa-stimulated VCAM-1 immunofluorescence, high-content imaging; scaled per plate to unstimulated/TNFa-only wells;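 active = activation above the screen mean plus 3 SD, with well images confirming the hit on visual review, cut at about 28% in these data, passing the limit was not always enough; inconclusive = activation above that limit but images do not confirm it; inactive = activation not above that limit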;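 note: signal is the number of cytoplasmic VCAM-1 stained grains per positive cell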
# VCAM1 pot confirm = enhancers of VCAM1 induction in HUVEC – imaging, triplicate retest, confirmation; shares compounds with VCAM1 pot; HUVEC TNFa-stimulated VCAM-1 immunofluorescence imaging; activation, % at 2 µM; 230 tested, under 10 active;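 active = activation above 30% in triplicate retests at 2 µM, then confirmed by visual review of the well images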;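 note: scaled per plate between unstimulated and TNFa-stimulated DMSO control wells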
# Active calls of the source: *; ? = inconclusive.
SMILES,VCAM1 pot,others
CS(=O)(=O)N(Cc1ccco1)CC(O)Cn1cc(C=O)c2ccccc21 (stereo not drawn),-10,
Cn1c(SCC(=O)Nc2nccs2)nnc1-c1ccncc1,-9,
COc1ccc(CNC(=O)COC(=O)c2cc(-c3ccco3)nc3ccccc23)cc1,1,
CC(=O)c1c(C)n([O-])c2cc(C)ccc2[n+]1=O,-7,
CCC(CC)C(=O)c1c[nH]c(C(=O)NCC2CCCO2)c1 (stereo not drawn),-4,
CCc1c(C)nc(SC)n(CC#N)c1=O,-20,
CCCC1(C)Nc2ccccc2-c2nc3ccccc3n21 (stereo not drawn),-6,
NC(=O)c1c(NC(NC(=O)c2ccco2)(C(F)(F)F)C(F)(F)F)sc2c1CCCC2,-17,
COc1cccc(C2C(C(C)=O)=C(O)C(=O)N2CCc2c[nH]c3ccccc23)c1 (stereo not drawn),-2,
CC(C)(C)c1nn(-c2ccccc2)c2[nH]c(=O)c(CNCc3ccc4c(c3)OCO4)cc12,7,
Cc1cccc(CCNS(=O)(=O)c2ccc3c(c2)oc(=O)n3C)c1,111*,VCAM1 pot confirm=-14
COc1ccc(CNC(=O)c2ccc(CN3CCOCC3)cc2)cc1,-8,
COC(=O)c1ccc(C)c(NS(=O)(=O)c2ccc(OC)cc2)c1,32*,VCAM1 pot confirm=-59
CCOC(=O)c1c(C)cccc1OCC(N)=O,-8,
COc1ccc(C(=O)/C(C)=N/O)cc1OC,-5,
COc1cccc(Nc2nc(=O)[nH]nc2C)c1,29,
CCOC(=O)c1ccc(NC(=O)Nc2ccc(S(N)(=O)=O)cc2)cc1,2,
Nc1ccc(Oc2ccc3nc(-c4ccccc4)c(-c4ccc([N+](=O)[O-])cc4)nc3c2)cc1,5,
CCOc1nc(-c2ccccc2)ccc1-c1noc(COC)n1,?,VCAM1 pot confirm=-10
O=C(NCCCNC(=O)c1ccco1)c1ccco1,-6,
O=C(NCc1cccnc1)c1ccc(COc2cccc3ccccc23)o1,8,
CCOC(=O)c1ccc(NC(=O)CC2SC(=NC)N(C)C2=O)cc1 (stereo not drawn),-18,
C/C(NC(=O)c1cccs1)=C1\C(=O)C[C@@H]2[C@H]1C2(C)C,1,
CCn1c(-c2cccs2)nc2ccccc21,-5,
Cn1c2c(c(=O)n(C)c1=O)CN(Cc1ccc3c(c1)OCO3)CN2,15,
SMILES,VCAM1 pot,others
CCc1nnc(SCC(=O)N2CCCc3ccccc32)nc1CC,?,VCAM1 pot confirm=-22
CCC(=O)Nc1ccc(-c2nn3c(C)nnc3s2)cc1C,-4,
CCOC(=O)c1sc(NC(=O)C(C)(C)C)cc1C,-9,
CCn1c2c(c3cc(OCC(C)C)ccc31)CCCC2=O,47*,VCAM1 pot confirm=-11
COc1ccc(S(=O)(=O)N2CCC(C(=O)Nc3ccc(OC)c(OC)c3)CC2)cc1C,14,
O=C(N/N=C/c1ccccc1Cl)c1cccc(F)c1,56*,VCAM1 pot confirm=-12
CC(C)[C@H](NC(=O)OC(C)(C)C)c1nnc(SCc2cccc(F)c2)o1,2,
CC1=C(C(=O)Nc2cc(C)ccc2C)C(c2cccs2)NC(=S)N1 (stereo not drawn),52*,VCAM1 pot confirm=-11
CC1=C(C(=O)OC(C)(C)C)C(c2ccco2)C(C#N)=C(N)O1 (stereo not drawn),9,
Cc1ccc(OC(=O)NC2CCS(=O)(=O)C2)cc1C (stereo not drawn),-12,
CCC(C)(C)n1nnnc1CN1CCC(O)(c2cccc(C(F)(F)F)c2)CC1,-16,
COC(=O)C(C)Sc1nc(-c2ccc(OC)cc2)nc2c1c(=O)n(C)c(=O)n2C (stereo not drawn),32,
Cc1ccccc1CSc1nncn1N,-13,
CCOc1ccc(C2/C(=C(/O)c3ccc(OC)cc3)C(=O)C(=O)N2c2cc(C)on2)cc1OC (stereo not drawn),58*,VCAM1 pot confirm=-4
CCOC(=O)C1CCN(C(=O)C2CCN(c3nc4ccc(OC)cc4s3)CC2)CC1,114*,VCAM1 pot confirm=-3
O=C(NCc1ccco1)c1ccccc1F,1,
COc1nc(C)nc2c1ccc1ccccc12,-6,
C=CCn1c(COc2cccc(C)c2)nnc1SCC(=O)NC(=O)NCc1ccco1,-6,
COc1ccc2oc(=O)c(C(=O)NCc3cccnc3)cc2c1,15,
O=S(=O)(NCc1cc(-c2ccccc2Cl)no1)c1ccc(Cl)cc1,-3,
Cc1cccc(-c2noc(CCc3ccccc3)n2)c1,3,
Cc1c(C#N)sc2nc(-c3ccccc3)nc(N3CCCC3)c12,14,
O=C(CSc1nc2ccccc2[nH]1)Nc1cc(C(F)(F)F)ccc1N1CCOCC1,-3,
N#CC(/C(=N/S(=O)(=O)c1cccs1)c1ccccc1)c1nc2ccccc2[nH]1 (stereo not drawn),-5,
COCCNC(=O)CSc1nc2ccccc2c(=O)n1CC1CCCO1 (stereo not drawn),10,
SMILES,VCAM1 pot,others
Cn1c(-c2ccc(C=O)s2)nc2ccccc21,0,
Cc1ccc(NCc2nnc(SCC(=O)N(Cc3ccccc3)C(C)(C)C)o2)c(C)c1,-5,
O=C(Cn1cnc([N+](=O)[O-])c1)Nc1cc(Oc2ccc(Cl)cc2Cl)cc([N+](=O)[O-])c1,-11,
Cc1nc(-c2cccc(-c3noc(C)n3)c2)no1,-37,
Cc1ccc(-n2nc3c(c2NC(=O)c2c(-c4ccccc4Cl)noc2C)CSC3)cc1,0,
CCOc1ccc(CCNC(=O)Cn2c(=O)oc3ccccc32)cc1OCC,0,
Cc1ccccc1NC(=O)Cn1nc(C(F)(F)F)cc1C1CC1,54*,VCAM1 pot confirm=-9
COc1cc(OC)cc(C(=O)N2CCN(C(=O)c3ccc(OC)c(OC)c3)CC2)c1,-2,
COc1ccc(C(=O)c2ccc(N(C)C)cc2)c2ccccc12,-60,
CCN1CCN(S(=O)(=O)c2cc(OC)ccc2OC)CC1,64*,VCAM1 pot confirm=-4
C/C(Sc1nnc(Cc2ccccc2)o1)=C(/O)c1ccccc1,6,
Cn1c(CN2CCOCC2)nnc1SCC(=O)Nc1nccs1,-11,
COc1ccccc1N(CC(=O)Nc1cccnc1)S(=O)(=O)c1ccccc1,8,
Cc1sc(=NC(=O)c2ccco2)n(C)c1-c1ccccc1,-3,
O=C(CSc1nc2ccccc2[nH]1)Nc1ccccc1N1CCOCC1,48*,VCAM1 pot confirm=-6
COc1ccc(C(=O)Nc2nc3ccccc3[nH]2)cc1OC,-7,
O=c1c2ccccc2nc(-c2ccoc2)n1CCc1ccccc1,-2,
Brc1ccc(NCc2cccc3ccccc23)nc1,31*,VCAM1 pot confirm=-36
CCC1(COC(NC(=O)c2cccnc2)(C(F)(F)F)C(F)(F)F)COC1,4,
Cc1ccc(-n2nnnc2-c2cnc(-c3cccnc3)nc2C(F)(F)F)cc1,52*,VCAM1 pot confirm=-10
Cc1ccc(OC(=O)CCC(=O)OCCCC(F)(F)C(F)(F)F)cc1,?,VCAM1 pot confirm=-8
COc1ccc(-c2onc3ccc(Cl)cc23)cc1,-10,
CC(=O)OCc1nc2sc3c(c2c(=O)[nH]1)CCCC3,-1,
O=C(C1CCN(C2CC(=O)N(c3ccc(Cl)cc3)C2=O)CC1)N1CCOCC1 (stereo not drawn),7,
C=CCC(C=C)S(=O)(=O)c1ccc(C)cc1 (stereo not drawn),7,
SMILES,VCAM1 pot,others
COc1ccc(-n2nnnc2SCC(=O)c2cc3ccccc3o2)cc1,3,
CC(C)(C)c1ccc(-c2nnc(SCCC#N)n2C2CCCC2)cc1,5,
O=C(NC(NCCCN1CCOCC1)(C(F)(F)F)C(F)(F)F)C1CCCCC1,-5,
CC(C)CCNC(=O)CSc1nnc(-c2ccc(S(=O)(=O)N3CCCC3)cc2)n1C,7,
CC(C)(C)C(=O)COC(=O)CNC(=O)c1ccc(Oc2ccccc2)cc1,-1,
COc1ccc(Cn2c(CCC(=O)O)nc3cccnc32)cc1,-93,
Cc1ccc(S(=O)(=O)c2cc3c(=O)n4ccccc4nc3n(Cc3ccco3)c2=N)cc1,-20,
